# From PubChem BioAssay (NCI)
# This is part of a sample that, as a whole, favours compounds with a hit. Of some 83,000 tested, about 20% had one in any assay.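 Note: values are percent growth. 100 is the growth of untreated cells, values between 100 and 0 indicate rising inhibition; between -100 and 0 indicates cell death.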 Unmarked numbers belong to inactive results. Activity calls are given as the source filed them.
# Tested on: MCF7 breast
# Assay: NCI-60 one-dose screen, 48 h (100 = growth as untreated, 0 = no growth, -100 = all killed)
# Details: 10 µM unless noted
# Procedure: Growth inhibition of the MCF7 human tumor cell line is measured as a screen for anti-cancer activity. Cells are grown in 96 well plates and exposed to the test compound for 48 hours. Compounds are tested at a single concentration, which is 10^-5 M for most compounds. The reported endpoint is percent growth (GI% or GIPRCNT), where numbers from 0 - 100% represent growth inhibition, and numbers from -100% - 0 represent cell death. For example, a value of 40 represents 60% growth inhibition. A value of 0 means no net growth occurred over the course of the experiment. A value of -40 indicates 40% of cells at the beginning of the experiment died by the end of the experiment. A value of -100 means all cells are dead at the end of the experiment.
# NCI-60 Human Tumor Cell Lines Screen was performed using the standard one-dose NCI protocol, which is described in more detail at https://dtp.cancer.gov/discovery_development/nci-60/default.htm.
# Compounds with GIPRCNT values below 10 were considered active. Activity score was based on GIPRCNT using the following formula: […]
# Score is 0 for GIPRCNT values of 100 or above, 50 for GIPRCNT values of 0, and 100 for GIPRCNT values of -100.
row,Structure (SMILES),growth
1,CCN1CCC2(CC1)NC(=O)c1c(c3ccc(Cl)c(Cl)c3n1C)C2C#N (stereo not given),35%
2,O=C1NC(=Nc2ccc(O)cc2)S/C1=C\c1cccc(Cl)c1,18.6%
3,COc1ccc(C(=O)COc2ccc(/C=C3\Oc4ccc(OC)cc4C3=O)cc2)cc1,110%
4,CCOc1cc2c(cc1OCC)C(c1cc(OC)c(O)cc1Cl)NCC2 (stereo not given),93.5%
5,COc1ccc(/C=C\c2cc(OC)c(OC)c(OC)c2)cc1OCC(=O)Nc1ccc2nc(C)sc2c1,20.6%
6,O=C(N/N=C/c1c[nH]c2ccccc12)c1cc(-c2ccccc2)on1,79.1%
7,Cc1cc(C)nc(SC2=C(Nc3cc(Cl)ccc3O)C(=O)N(Cc3ccccc3)C2=O)n1,46.4% [30 µM]
8,COc1cccc2c1C(=O)c1c(O)c3c(c(O)c1C2=O)C[C@](O)(C(=O)CO)C[C@H]3O[C@@H]1C[C@@H](NC(=O)CCCCCN(C)C2(c3ccc(F)cc3)CC3CCC2C3)[C@H](O)[C@@H](C)O1 (stereo not given in full),-46.2% (active)
9,COc1cc(-c2nc(C(=O)NCC(=O)NO)nn2-c2ccc(Cl)cc2)cc(OC)c1OC,92.2%
10,Cc1cc(N2CCOCC2)nc(NCc2cc(Nc3ccnc4cc(Cl)ccc34)ccc2F)n1,-55.9% (active)
11,Cn1c(NCCc2ccc(O)c(O)c2)nc2c1c(=O)n(Cc1ccc(Cl)c(Cl)c1)c(=O)n2C,79%
12,C=C1c2nc3ccccc3n2C=C(c2ccc(Cl)cc2)N1Cc1ccc(OC)cc1,54%
13,O=S(=O)(Nc1ccc(Br)c(Cl)c1)c1ccc(-c2cnc(C3CC3)o2)cc1,11.7%
14,COc1cc(-c2nn(-c3ccc(C)cc3)cc2C(=O)O)ccc1O,93.4%
15,C=CCSSC1N=CNc2nc[nH]c21 (stereo not given),4.28% (active)
16,O=C1c2ccccc2C(=O)c2c1ccc1[nH]c(-c3cccs3)nc21,66.4%
17,N=C(N)c1ccc(-c2ccc(-c3ccc4ccccc4c3)s2)s1,-66.7% (active)
18,CC/C=C\C[C@H]1C/C=C2/C(=O)C=C[C@H]2C/C=C\CCCC(=O)O1,46.2%
19,CCn1c(Cc2ccccc2Nc2c(Cl)cccc2Cl)nnc1SCC(=O)NN1C(=O)/C(=C/c2cc(OC)c(O)c(OC)c2)SC1=S,16.9%
20,C(=N/Nc1ncc(-c2cc3cc(-c4ccccc4)ccc3o2)s1)/c1cccs1,89.7%

row,Structure (SMILES),growth
1,Nc1n[nH]c2cc(F)c([C@@H]3Nc4ccc5[nH]ncc5c4[C@H]4C5CCC(C5)[C@@H]34)cc12 (stereo not given in full),16.3%
2,CC1SC(c2ccc(N(C)C)cc2)N(NC(=O)C(O)(c2ccccc2)c2ccccc2)C1=O (stereo not given),118%
3,c1ccc(CCNc2ncnc3[nH]ncc23)cc1,130%
4,C=CC(=O)Nc1cccc(-c2nc(SC)nc(Nc3cccc(OC)c3)c2C#N)c1,52.2%
5,CC[C@]1(O)C[C@@H]2CN(CCc3c([nH]c4ccccc34)[C@@](C(=O)OC)(c3cc4c(cc3OC)N(C)[C@H]3[C@@](O)(C(N)=O)[C@H](O)[C@]5(CC)[C@@H]6C[C@@H]6CN6CC[C@]43[C@@H]65)C2)C1,18.9%
6,CNc1ccc(-c2cc(=O)oc3ccc(Cl)cc23)cc1,18.3%
7,Cc1ccc(C2Oc3ccccc3C3CC(c4cccs4)=NN32)cc1 (stereo not given),80.4%
8,CCCn1c(=O)[nH]c(N)c([C@H]2c3ccccc3Oc3[nH]c(=O)n(CCC)c(=O)c32)c1=O,26.4%
9,OCC(O)c1nc2ccc3[nH]ncc3c2c2c1CCCC2 (stereo not given),8.02% (active)
10,COc1ccc(C(=S)N2CCN(c3cccc(Cl)c3)CC2)cc1,111%
11,COc1ccc(-c2nc3ccc(-c4nc5ccc(N6CCN(c7ccncc7)CC6)cc5[nH]4)cc3[nH]2)cc1OC,12.3%
12,CC(=O)Nc1ccc(S(=O)(=O)Nc2cccc(-c3nc(-c4ccc(NC(=O)c5cccnc5)cc4Cl)no3)c2)cc1,17.1%
13,O=C1/C(=C(/c2ccccc2)N2CCOCC2)Cc2ccccc21,17.9%
14,CCOc1nc(-c2ccccc2)cc2c(O)c(C(=O)N/N=C/c3ccc(O)cc3O)[nH]c(=O)c12,46.3%
15,OC(COc1cccc2ccccc12)CN1CCN(c2ccccc2Cl)CC1 (stereo not given),105%
16,C#CCOc1ccc2ncnc(N3CCC(NC(=O)CCl)CC3)c2c1,51.9% [8.25 µM]
17,C#CCOc1ccc2ncnc(Nc3cccc(CNC(=O)CCl)c3)c2c1,30.4% [8.25 µM]
18,O=C1c2cccc3cccc(c23)C(=O)N1CCCCCN1CCN(CCCCCOc2ccc(-c3nc4ccc(N5CCOCC5)cc4[nH]3)cc2)CC1,-25.7% (active)
19,CCn1c(O)c(/C=N/NC(=O)C(C)c2ccc(CC(C)C)cc2)sc1=S (stereo not given),20.5%
20,CCCc1cc(=O)n2c(C(=O)Nc3cccc(C(=O)OCC)c3)c(C(=O)Nc3ccc(F)cc3)sc2n1,57.4% [30 µM]
